HEK293 tox: cytotoxic compounds in HEK 293 cells. HEK 293 viability, ATP luminescence (CellTiter-Glo), 48-72 h. Potency, µM (series often up to 115 µM), actives largely listed as inhibitors. 94,000 tested, 6.6% active; note: nearly all actives have a fitted effect of over 60% in size
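Cytotoxicity was scored by loss of ATP-coupled luminescence (CellTiter-Glo) in HEK 293 cells. Compound treatment ran 48 or 72 hr at 37 degree Celsius, 5% CO2, 95% humidity.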
FLuc inh: Photinus pyralis luciferase inhibition. P08659. purified P. pyralis luciferase, luminescence, biochemical. Potency, µM (series often up to 115 µM), actives largely listed as inhibitors. 76,000 tested, 2.5% active. AID 1347043; note: nearly all actives have a fitted effect of over 65% in size
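Purified P. pyralis luciferase (10nM final) in 50mM Tris acetate pH 7.5, 10mM Mg acetate, 0.01% Tween-20, 0.05% BSA with 10uM D-luciferin and 10uM ATP. Compounds titrated qHTS. Luminescence imaged on CCD.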
NIH3T3 tox: cytotoxic compounds in NIH 3T3 cells; AID 1345082; 94,000 tested, 4.3% active; NIH 3T3 viability, CellTiter-Glo ATP luminescence, 48-72 h; Potency, µM (highest dose often 96.7 µM), actives largely listed as inhibitors; note: nearly all actives have a fitted effect of over 55% in size
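First NIH 3T3 cells are plated at 400 cells/well; next compound is pinned in; then plates incubate 48 or 72 hr at 37 °C; finally CellTiter-Glo is added and luminescence read after 10 min.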
NPR1 antag: blocks ANP-stimulated signaling of human Npr1 receptor; P16066; HEK293 hNpr1 GloSensor cGMP, ANP-stimulated luminescence; Potency, µM (top dose mostly 46.3 µM), hits mostly inhibitors; 76,000 tested, 1.6% active; AID 1347048; calls by dose curve; note: nearly all actives have a fitted effect of over 60% in size
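HEK293 cells stably expressing human Npr1 and cGMP GloSensor pGS-40F, loaded 2 h with 2% GloSensor reagent, given compound 30 min at room temperature. Luminescence read before and 20 min after 0.1 nM hNppA.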
SNCA expr inh: inhibitors of alpha-synuclein (SNCA) gene expression | 140,000 tested, 0.17% active | Potency, µM (series often up to 57.2 µM), most hits filed as inhibitors | HEK-293 SNCA-luciferase knock-in, luminescence, 24 h; note: nearly all actives have a fitted effect of over 45% in size
HEK293 viab: counter-screen for SNCA expression inhibitors: cell viability; HEK-293-SNCA-luc viability, GF-AFC fluorescence, 24 h; Potency, µM (top dose mostly 57.1 µM), hits mostly cytotoxic; 150,000 tested, 0.12% active; note: nearly all actives have a fitted effect of over 30% in size
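HEK-293-SNCA-luc cells (1500/well) plated 24 h, then exposed 24 h to a dilution series; GF-AFC added 30 min at 37C, fluorescence 405/540 nm; normalised to medium-only and DMSO wells, Hill fit.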
Numbers stand for hits; 0 = inactive; ? = inconclusive; - = no result given; [ ] = remark or other dose. In the library only some 7.4% were active in any assay of this set; here they are far more common. Unless noted, calls come from the whole dose curve; as a rule, active = well fitted curve in the direction sought with a large enough effect; inconclusive = small, poorly fitted or top-dose-only effect, or another doubt; inactive = no such curve, though single readings can be large; an effect the other way counts as inactive or inconclusive.

SMILES	HEK293 tox	FLuc inh	NIH3T3 tox	NPR1 antag	SNCA expr inh	HEK293 viab
CNC(=O)c1cc2cc(-c3c(C)noc3C)nc(-c3cccnc3)c2o1	?	0	?	0	0	0
Cc1ccc(C(=O)N2CCCN(c3ccc4nnc(C)n4n3)CC2)cc1	0	-	0	-	-	-
Cn1ncc2c(C(=O)NCC3CCCCCC3)cc(-c3ccccc3F)nc21	32µM	-	?	-	-	-
COc1ccccc1Nc1ccnc(N2CCC(C(=O)NCc3cccs3)CC2)n1	?	-	?	-	?	0
c1ccc2c(c1)CCCN2CCCNc1ncncn1	?	0	?	0	0	0
O=C(NCCCc1ccccc1)c1n[nH]c2c1CN(C(=O)c1ccccc1Cl)CC2	?	?	?	0	0	0
COCCOCc1nc(C2CCN(C(=O)CCc3ccccc3)C2)no1 (stereo not given)	0	-	0	-	0	0
O=C(Nc1ccc(Cl)cc1)N1CCCC(C(=O)N2CCC(N3CCCC3=O)CC2)C1 (stereo not given)	0	-	0	-	0	0
O=C(CNC(=O)c1ccc(-c2cccc(C(F)(F)F)c2)cc1)NCC1CC1	?	-	0	-	?	0[12.5 µM]
COc1ccc(CN2CCOc3ccc(C(=O)NCc4ccc(C)cc4)cc3C2)cc1OC	?	0	?	0	0	0
CNC(=O)CCn1ncc2cc(OC3CCc4cccc(-c5ccnn5C)c43)ccc21 (stereo not given)	?	0	?	0	0	0
COc1ccccc1CN1C[C@@H]2C(=O)N(Cc3ccc4c(c3)OCO4)C(=O)[C@@H]2C1	0	0	0	0	0	0
Cc1ccc2c(n1)OC(COc1ccccc1)CN(Cc1cccs1)C2=O (stereo not given)	?	-	?	-	0	?
CN1Cc2cc(F)ccc2N(CC(O)COc2ccccc2)CCC1=O (stereo not given)	0	-	?	-	-	-
CN(Cc1ccc(-c2ccccc2)cc1)C(=O)Cc1ccc(F)cc1	50.1µM	0	35.5µM	0	?	0
COc1ccccc1-c1cnc2n[nH]c(-c3sccc3C)c2n1	89µM	0	?	0	0	0
COc1ccccc1-c1ccc2c(C(=O)NCc3ccc4c(c3)OCO4)nn(C)c2n1	0	-	?	-	0	0
O=C(CNC(=O)c1cccc(-c2ccc(C(F)(F)F)cc2)c1)NCCc1ccc(F)cc1	?	-	?	-	0	0[12.5 µM]
CNC(=O)C1(N2CCC[C@H]2C(=O)NCc2ccccc2)CCCCC1	0	0	0	0	0	0
O=C(Cc1c[nH]c2ncc(-c3cccnc3)cc12)NC1CCOCC1	0	0	?	0	0	0
CN(C)CCNC(=O)c1n[nH]c2c1CN(C(=O)c1cccc(OC(F)(F)F)c1)CC2	0	-	0	-	0	0
CCc1ccc(NC(=O)Cn2c(-c3ccccc3)nc(C)c(CCO)c2=O)cc1	40µM	0	40µM	0	?	?
CCOC(=O)[C@@H]1CN(C(=O)CC(C)C)[C@H]2c3cccc(C)c3O[C@@H]12	0	-	?	-	-	-
O=C(c1ccc(-c2ncc3cnc(C4=CCOCC4)cn23)cc1)N1CCc2ccccc2C1	79µM	0	?	0	0	0
C#CCNC(=O)c1cc(-c2cccc(C(F)(F)F)c2)c2nncn2n1	10µM	-	?	-	?	?
SMILES	HEK293 tox	FLuc inh	NIH3T3 tox	NPR1 antag	SNCA expr inh	HEK293 viab
Cn1ncc2c(C(=O)NCc3ccc(C(F)(F)F)cc3)cc(-c3ccc(C(F)(F)F)cc3)nc21	0	-	0	-	-	-
O=C(CCc1ccccc1)N1CCCC(Cc2nncn2CC2CC2)C1 (stereo not given)	0	-	0	-	0	0
O=C(NCCCc1ccccc1)c1n[nH]c2c1CN(C(=O)c1ccc(F)cc1F)CC2	79µM	0	?	0	?	0
CC(C)CCN1CCOc2cc(C(=O)NCc3ccccc3)ccc2C1	?	0	?	0	0	0
Cc1nnc2ccc(N3CCC(NC(=O)c4ccccc4)CC3)nn12	0	-	0	-	-	-
Cc1ccc(-c2cc(C(=O)NCc3cccnc3)c3c(c2)ncn3C)cn1	0	0	100µM	0	0	0
CCc1nc2c(c(-c3ccc(O)cc3)n1)CCN(C(=O)c1ccccc1C)CC2	0	-	0	-	0	0
COc1cccc(Cl)c1-c1nccc2c(=O)cc(N(C)C)oc12	?	0	50µM	0	?	0
O=C1CC(c2noc(Cc3ccc(F)cc3)n2)CN1c1ccc(F)c(Cl)c1 (stereo not given)	22µM	0	18µM	0	0	0
O=C(NCCCc1ccccc1)C1CCCCN1Cc1ccc(-c2ccsc2)cc1 (stereo not given)	?	-	35µM	-	0	0
O=C(Nc1nc2c(s1)CCC2)C1CC(=O)N(c2n[nH]c3cccc(F)c23)C1 (stereo not given)	44.7µM	0	?	0	?	0
Cc1onc(-c2cnn(C)c2NCc2ccc(C#N)cc2)c1C(=O)N(C)c1ccccc1	?	0	45µM	0	0	0
COc1ccc2nc(N(Cc3cccnc3)C(=O)COc3ccccc3)sc2c1	-	-	-	-	0	0
Cc1ccc2nc(CO[C@H]3CN(c4ccc(C#N)cn4)C[C@H]3F)[nH]c2c1	0	0	0	0	0	0
CC1(C)[C@H](Cc2cc(CN3CCN(c4ccccc4)CC3)on2)C[C@@H]1NCC1CC1	89µM	0	?	0	0	0
COc1ccc(NC(=O)O[C@@H]2CC[C@]3(C)C(CC[C@@H](O)[C@H]3CC(=O)NCc3ccc4c(c3)OCO4)[C@]2(C)CO)cc1 (stereo not given in full)	?	0	44.7µM	0	0	0
CCOC(=O)N1CC(CN2C(=O)c3c(c(C)nn3-c3ccccc3)C2C2CC2)C1 (stereo not given)	35µM	-	40µM	-	-	-
COc1ccc(C(=O)N2CCc3ccc(C(=O)NCc4cccc(F)c4)cc32)cc1	40µM	0	?	0	0	?
COCCNC(=O)c1cn2cc(-c3ccc(C)cc3)sc2n1	100µM	-	?	-	0	0
Cc1cc2c(-c3cccc(OC(C)C)c3)nc(-c3c(C)noc3C)cc2[nH]1	28µM	0	50µM	0	0	?
Cc1ccc(C(=O)NC2CCN(c3cc(-c4ccccc4)[nH]n3)C2)cc1C (stereo not given)	?	0	?	0	0	0
Cc1noc(C)c1-c1cc2c(cc(C)n2CCN(C)C)c(-c2cccc(O)c2)n1	56µM	0	?	0	0	0

Bioassay records: PubChem BioAssay, National Center for Advancing Translational Sciences (NCATS)
